PLK1 PBD inh: blocks phosphopeptide binding to human PLK1 polo-box domain; P53350; Plk1 PBD binding of FITC phosphopeptide, fluorescence polarization; Potency, µM, most hits filed as inhibitors; 2.8% of 360,000 active; further: series mostly up to about 57 µM; nearly all actives have a fitted effect of over 65% in size
VDR inh: blocks the human vitamin D receptor | P11473 | VDR-SRC2-3 peptide fluorescence polarization, 2 h | Potency, µM, most hits filed as inhibitors | 0.93% of 400,000 active
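FP read-out; VDR + SRC2-3 coactivator peptide; 23 nl compound by pintool; 2 h RT incubation; reagents held at 4 deg C, protected from light.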
BAZ2B inh: inhibitors of human BAZ2B bromodomain; 4.4% of 360,000 active; Potency, µM (series often up to 114 µM), most hits filed as inhibitors; Q9UIF8; AID 504333; AlphaScreen BAZ2B-H3K14Ac peptide displacement; further: nearly all actives have a fitted effect of over 60% in size
Target sequence (Q9UIF8 whole entry, looked up): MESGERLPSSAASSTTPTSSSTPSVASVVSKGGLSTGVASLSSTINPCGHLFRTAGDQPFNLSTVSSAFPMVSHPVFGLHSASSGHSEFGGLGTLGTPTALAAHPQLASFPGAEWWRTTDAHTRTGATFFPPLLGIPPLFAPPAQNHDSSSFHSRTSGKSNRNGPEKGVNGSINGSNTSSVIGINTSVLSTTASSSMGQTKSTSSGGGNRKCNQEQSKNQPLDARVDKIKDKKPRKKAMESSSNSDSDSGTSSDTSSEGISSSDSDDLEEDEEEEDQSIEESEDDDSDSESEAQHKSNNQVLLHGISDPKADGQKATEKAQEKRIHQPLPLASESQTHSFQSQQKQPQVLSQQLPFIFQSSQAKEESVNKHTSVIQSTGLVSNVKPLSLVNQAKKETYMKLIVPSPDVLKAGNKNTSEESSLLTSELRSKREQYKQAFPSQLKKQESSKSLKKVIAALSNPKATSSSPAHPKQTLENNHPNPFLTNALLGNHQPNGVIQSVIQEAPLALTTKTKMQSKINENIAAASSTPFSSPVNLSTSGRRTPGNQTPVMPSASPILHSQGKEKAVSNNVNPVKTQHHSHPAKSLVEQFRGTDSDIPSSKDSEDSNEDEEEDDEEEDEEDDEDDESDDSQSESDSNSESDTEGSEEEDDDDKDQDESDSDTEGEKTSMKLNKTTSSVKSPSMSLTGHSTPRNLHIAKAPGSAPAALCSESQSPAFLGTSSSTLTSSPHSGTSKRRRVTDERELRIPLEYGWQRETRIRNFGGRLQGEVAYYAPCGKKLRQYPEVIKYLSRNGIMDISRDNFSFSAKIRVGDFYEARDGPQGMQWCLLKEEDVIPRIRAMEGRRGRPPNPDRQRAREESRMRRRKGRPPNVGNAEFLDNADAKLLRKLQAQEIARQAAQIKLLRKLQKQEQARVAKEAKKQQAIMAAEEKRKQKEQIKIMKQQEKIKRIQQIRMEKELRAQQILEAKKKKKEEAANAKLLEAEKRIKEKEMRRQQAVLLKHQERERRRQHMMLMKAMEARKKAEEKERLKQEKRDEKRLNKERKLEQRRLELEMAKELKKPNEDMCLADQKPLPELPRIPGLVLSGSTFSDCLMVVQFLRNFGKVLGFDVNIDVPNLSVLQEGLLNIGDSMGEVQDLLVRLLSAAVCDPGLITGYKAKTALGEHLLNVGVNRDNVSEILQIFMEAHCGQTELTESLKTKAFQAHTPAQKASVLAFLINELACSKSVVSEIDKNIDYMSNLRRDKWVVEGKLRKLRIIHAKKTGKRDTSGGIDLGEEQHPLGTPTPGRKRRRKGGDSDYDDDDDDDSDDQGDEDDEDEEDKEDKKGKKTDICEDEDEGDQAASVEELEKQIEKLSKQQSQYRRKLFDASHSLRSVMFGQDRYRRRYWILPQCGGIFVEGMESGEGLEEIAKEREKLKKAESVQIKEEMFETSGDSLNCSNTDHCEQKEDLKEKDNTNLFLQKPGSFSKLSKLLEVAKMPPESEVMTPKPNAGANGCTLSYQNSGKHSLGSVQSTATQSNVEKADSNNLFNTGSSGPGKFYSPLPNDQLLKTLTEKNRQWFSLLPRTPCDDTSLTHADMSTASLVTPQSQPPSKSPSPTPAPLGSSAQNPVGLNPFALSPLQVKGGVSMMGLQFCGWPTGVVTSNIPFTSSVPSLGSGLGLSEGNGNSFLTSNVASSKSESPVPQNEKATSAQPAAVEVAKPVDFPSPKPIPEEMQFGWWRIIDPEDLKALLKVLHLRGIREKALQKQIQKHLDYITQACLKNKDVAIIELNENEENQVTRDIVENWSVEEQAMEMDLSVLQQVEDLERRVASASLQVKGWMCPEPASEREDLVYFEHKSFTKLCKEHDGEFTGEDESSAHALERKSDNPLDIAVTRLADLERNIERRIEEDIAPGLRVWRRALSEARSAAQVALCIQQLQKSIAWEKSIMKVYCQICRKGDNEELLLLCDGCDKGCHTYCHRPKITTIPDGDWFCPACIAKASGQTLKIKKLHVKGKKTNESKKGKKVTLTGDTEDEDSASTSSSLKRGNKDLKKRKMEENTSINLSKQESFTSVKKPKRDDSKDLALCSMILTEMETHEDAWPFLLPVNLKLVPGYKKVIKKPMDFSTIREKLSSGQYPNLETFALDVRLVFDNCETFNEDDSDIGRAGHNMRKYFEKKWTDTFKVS
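AlphaScreen luminescence quantifies BAZ2B engagement of H3K14Ac peptide; the protein and biotinylated peptide are both at 50 nM final, buffer PBS pH 7.4 with 0.01% Tween-20, all steps at room temperature.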
HP1b chromo inh: HP1-beta chromodomain-methylated histone interaction inhibition; P83916; AlphaScreen HP1-beta / biotin-H3K9me3 peptide binding; Potency, µM (highest dose often 114 µM), hits mostly inhibitors; 0.56% of 390,000 active; further: nearly all actives have a fitted effect of over 70% in size
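Compound inhibition of the preformed complex between 50 nM HP1-beta and 50 nM biotinylated H3K9me3 peptide was read by AlphaScreen. Buffer was PBS pH 7.4 with 0.01% Tween-20. Incubations ran 30 min at room temperature, with 10 ug/mL donor/acceptor beads.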
G9a inh: blocks human histone lysine methyltransferase G9a | Q96KQ7 | G9a H3K9 monomethylation, AlphaScreen, 2 h | 8.8% of 350,000 active | Potency, µM (doses to about 102 µM), hits mostly inhibitors; further: nearly all actives have a fitted effect of over 75% in size
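Step 1: enzyme (final 20 nM) with compound, 15 min RT. Step 2: substrate peptide 500 nM and SAM 20 uM, 2 h RT. Step 3: anti-H3K9me1 antibody and AlphaScreen beads, 10 min, then plate read.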
JMJD2A Tudor inh: inhibitors of human JMJD2A Tudor domain; Potency, µM (top dose mostly 114 µM), actives largely listed as inhibitors; O75164; 4.4% of 390,000 active; AlphaScreen JMJD2A-Tudor / H3K4me3 peptide binding; further: nearly all actives have a fitted effect of over 50% in size
Hits are given with their value; i = inactive; ? = inconclusive; nt = no result given; ! = not confirmed by another sample; [ ] = dose if it differs, or a comment. Most compounds without a hit are left out; they make up all but 11% or so of the library. The call rests on the fitted dose curve; in most records, active means well fitted curve in the direction sought with a large enough effect; inconclusive means small, poorly fitted or top-dose-only effect, or another doubt; inactive means no such curve, though single readings can be large; an effect the other way counts as inactive or inconclusive.

SMILES | PLK1 PBD inh | VDR inh | BAZ2B inh | HP1b chromo inh | G9a inh | JMJD2A Tudor inh
O=C(Nc1nc(=S)ss1)c1c(F)cccc1F | i | i | i | i | 18µM | i
CSC(=Nc1ccc(Cl)cc1)N[n+]1ccccc1 | i | i | i | i | 2µM | i
O=S1(=O)CCOCCCN1Cc1ccc(Cl)cc1 | i | i | i | i | i | i
O=[N+]([O-])c1cccc2ccc(/C=C/c3ccc(F)cc3)nc12 | i | i | ? | i | 13µM | ?
COc1cc(SC)ccc1C(=O)N(CC(=O)Nc1ccccc1Br)Cc1ccco1 | i | i | i | i | 40µM | i
Cc1ccc(N2C(=O)c3ccccc3C2C(=O)c2ccc(O)cc2O)cc1 (configuration not stated) | i | i | 28µM | i | ? | 79µM
CCOc1ccc(C2C=C(c3cccc(OC)c3)Nc3nnnn32)cc1 (configuration not stated) | nt | i | i | i | i | i
COc1ccc(/C=C2\SC(=S)N(NS(=O)(=O)c3ccccc3)C2=O)c(OC)c1 | ? | i | i | i | ? | i
COc1cc(NC2c3ncccc3C(=O)N2Cc2ccco2)cc(OC)c1OC (configuration not stated) | ? | i | i | i | 35µM | i
COc1ccc(C2CC(=O)c3sc(NC(C)=O)nc3C2)cc1 (configuration not stated) | ? | i | i | i | 40µM | i
NC(=S)NNC(=O)[C@@H]1CCCC[C@@H]1C(=O)O | 21µM | i | i | i | 45µM | ?
COC(=O)c1csc(C(=O)c2c[nH]c3ccccc23)n1 | nt | i | nt | nt | i | nt
CC(C)S(=O)(=O)N1CCN(c2nc(-c3cccs3)nc3ccccc23)CC1 | nt | i | nt | i | nt | i
CCCCOCCCNS(=O)(=O)c1ccccc1 | i | i | i | i | i | i
CN(C)c1nc(=NCc2cccs2)ss1 | 5.3µM | ? | nt | i | nt | ?
COc1ccc(Cl)cc1NC(=S)NCCc1ccc(S(N)(=O)=O)cc1 | i | i | i | i | ? | i
Cc1ccc(C(=O)NC2CCN(CC(=O)Nc3ccccc3Cl)CC2)cc1 | i | i | i | i | i | i
CCN(CC)C(=O)C1CCCN(C/C=C/c2ccccc2[N+](=O)[O-])C1 (configuration not stated) | i | i | ? | ? | 35.5µM | 3.16µM
CCCn1nc(C(=O)Nc2ccc3c(c2)OCCO3)c2ccccc2c1=O | i | i | i | i | i[12.7 µM] | i
O=c1c(-c2ccc(O)cc2)coc2cc(O[C@@H]3O[C@H](CO)[C@@H](O)[C@H](O)[C@H]3O)cc(O)c12 | nt | i | nt | nt | nt | nt
CSc1ccc(N=Nc2c(C)[nH]n(C)c2=O)cc1 | i | i | 18µM | 45µM | 11µM | 25µM
Oc1ccc(Br)cc1-c1cc(-c2ccccc2Cl)[nH]n1 | 24µM | ? | i | i | i | i[11.4 µM]
CCOc1ccc(NC(=O)CN(C)C(=O)Cc2c[nH]c3ccccc23)cc1OCC | i | i | i | i | 50µM | i
CN(C)c1ccc(C=c2c3ccccc3n3c2cc(-c2ccc(Cl)cc2)[n+]3C)cc1 | 30µM | i | nt | 13µM | nt | 45µM
CCOC(=O)N1CCN(c2c(NCCN(C)Cc3ccccc3)c(=O)c2=O)CC1 | i | i | i | i | 56µM | i
SMILES | PLK1 PBD inh | VDR inh | BAZ2B inh | HP1b chromo inh | G9a inh | JMJD2A Tudor inh
COc1ccc(C(=O)CN(Cc2ccccc2)C2=NCCS2)cc1 | i | i | i | i | i | i
Cc1ccn2cc(CC(=O)O)nc2c1 | i | i | 56.2µM | 70.8µM | 20µM | 39.8µM
O=C1CCCCC1Sc1nnc(Cc2cccs2)n1CCc1ccccc1 (configuration not stated) | ? | i | i | i | i | 79µM
Fc1ccc(CNc2nc3c(-c4ccc(F)cc4)nnn3c3ccccc23)cc1 | nt | i | i | i | i | i
Cc1nc2c3ccccc3nc(NNC(=O)CCC(=O)O)n2n1 | nt | i | i | i | ? | i
CC1CCN(CC(=O)Nc2ccc(C(=O)N3CCCCC3)cc2)CC1 | i | i | 50µM | ? | 28µM | 1µM
CC(=O)c1ccc(OCC(=O)Nc2ccccc2N2CCCC2)cc1 | i | i | ? | i | nt | i
Nc1nc(-c2ccc3c(c2)CCC(=O)N3)cs1 | i | i | i | i | 44.7µM | i
Nc1c(-c2ccccc2)c(CSc2nc3ccccc3[nH]2)nn1-c1ccc(C(=O)O)cc1 | 15µM | ? | i | ? | ? | 22µM
Cc1cccc(-c2nc(Nc3ccc(N4CCOCC4)cc3)c3ccccc3n2)c1 | i | i | 25µM | i | 7.1µM | 40µM
CS(=O)(=O)Nc1cccc(-c2cncnc2NCc2cccnc2)c1 | nt | i | nt | nt | i[0.501 µM] | nt
CCCCN1CCc2[nH]c(=S)[nH]c(=O)c2C1 | i | i | i | i | 35µM | 25µM
COc1ccc(NCC(=O)Nc2ccc(C#N)cc2)cc1Cl | i | i | ? | i | ? | i
COc1ccccc1-n1c(CNC(=O)c2cccs2)n[nH]c1=S | i | i | i | i | ? | ?
OC(COCc1cccs1)CN1CCN(c2ccccc2Cl)CC1 (configuration not stated) | i | i | i | i | i | i
CC1(C)OC(=O)C2(Cc3cc([N+](=O)[O-])ccc3N3CCCCC32)C(=O)O1 (configuration not stated) | nt | i | nt | i | nt | i
COc1ccc(C)cc1NC(=O)Cc1csc(NC(=O)Nc2ccccc2OC)n1 | 29.9µM | nt | nt | nt | nt | nt
COc1ccc(N2CCN(C(C)C(=O)N3CCc4ccccc43)CC2)cc1 (configuration not stated) | i | i | ? | ? | 40µM | ?
O=C(O)CCCCCNC(=O)Nc1ccc2c(c1)OCCO2 | i | i | i | i | i | i
Cc1c(Cl)cccc1NC(=S)NN | i | i | i | i | i | i
COc1ccc(C)cc1NS(=O)(=O)c1ccc2oc(=O)c3ncn(C)c3c2c1 | nt | i | i | i | ? | i
CCN1CCN(c2cc(C)c3cc(NC(=S)N4CC(C)CC(C)C4)ccc3n2)CC1 (configuration not stated) | i | i | ? | i | 35µM | i
CCCCCOC(=O)c1[nH]c2c(c1C)C(=O)CC(c1ccco1)C2 (configuration not stated) | 23.8µM | 79.4µM | 56.2µM | ? | 39.8µM | 35.5µM
O=c1c2ccccc2nnn1CSc1nc2ccccc2[nH]1 | i | i | i | i | i | i
COC(=O)c1cccc(OCC(O)Cn2cnc3cc(C)c(C)cc32)c1 (configuration not stated) | i | i | i | i | i | i
Fc1ccc(-c2ccc3c(c2)C2CC3CCN2Cc2ccc3c(c2)OCO3)cc1 (configuration not stated) | i | i | nt | i | nt | i
O=C(Nc1ccccc1)NC1(C(=O)N2CCC(O)CC2)CCCCC1 | i | i | i | i | i | i
CCn1c(NCc2cccs2)nc2ccccc21 | i | i | i | i | i[12.7 µM] | i
Cc1cnc(CNc2ccnc(-c3ccccc3C(F)(F)F)n2)cn1 | nt | i | nt | nt | i[0.501 µM] | nt

Assay outcomes as filed in PubChem BioAssay.
